Columns and labels:
Assay in all cases: DAPPL (digital affinity profiling via proximity ligation, sequencing); 10 mM Tris-HCl pH 7.5, 50 mM NaCl, 1 mM DTT, 4% glycerol, room temperature, 30 min; GST-TFs on glutathione beads, 16-mer random dsDNA library, 0.1% formaldehyde crosslink after washing; high values mean tight binding
FLI1 = target: T1, FLI1 (Homo sapiens, UniProt Q01543 1-452); conditions: protein: recombinant; tags: N-terminal GST; dsDNA, one strand shown
T1 sequence: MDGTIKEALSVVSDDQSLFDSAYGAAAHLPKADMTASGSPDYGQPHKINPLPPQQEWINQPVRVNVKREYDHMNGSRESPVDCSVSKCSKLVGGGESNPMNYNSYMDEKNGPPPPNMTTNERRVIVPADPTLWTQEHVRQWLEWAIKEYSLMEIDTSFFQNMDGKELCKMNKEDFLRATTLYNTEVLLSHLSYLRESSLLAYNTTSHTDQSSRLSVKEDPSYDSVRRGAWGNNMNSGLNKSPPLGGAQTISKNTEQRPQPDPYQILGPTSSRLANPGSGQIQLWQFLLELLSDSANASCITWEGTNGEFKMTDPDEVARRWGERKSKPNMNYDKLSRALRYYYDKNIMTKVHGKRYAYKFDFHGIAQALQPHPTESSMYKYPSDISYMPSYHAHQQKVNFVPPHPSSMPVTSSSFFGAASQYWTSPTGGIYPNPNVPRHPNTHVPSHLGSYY
How it was run: (§1)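 Human transcription factors carrying a GST fusion were produced in yeast, bound to glutathione beads, tagged with DNA barcodes and pooled together with a tag-only sample. Each pool was held with 200 nmole of a random double-stranded 16-mer DNA library in Tris/NaCl/DTT/glycerol buffer for 30 min at room temperature, then washed, crosslinked in 0.1% formaldehyde, proximity-ligated with BsaI/T4 ligase (1 h, 37 °C), PCR-amplified and sequenced on an Illumina NextSeq500. Binding signal is the read frequency of each hexamer for a given factor divided by its frequency in the tag-only sample.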

ELK1 = target: T2, ELK1 (Homo sapiens, UniProt P19419 1-428); conditions: protein: recombinant; tags: N-terminal GST; dsDNA, one strand shown
T2 sequence: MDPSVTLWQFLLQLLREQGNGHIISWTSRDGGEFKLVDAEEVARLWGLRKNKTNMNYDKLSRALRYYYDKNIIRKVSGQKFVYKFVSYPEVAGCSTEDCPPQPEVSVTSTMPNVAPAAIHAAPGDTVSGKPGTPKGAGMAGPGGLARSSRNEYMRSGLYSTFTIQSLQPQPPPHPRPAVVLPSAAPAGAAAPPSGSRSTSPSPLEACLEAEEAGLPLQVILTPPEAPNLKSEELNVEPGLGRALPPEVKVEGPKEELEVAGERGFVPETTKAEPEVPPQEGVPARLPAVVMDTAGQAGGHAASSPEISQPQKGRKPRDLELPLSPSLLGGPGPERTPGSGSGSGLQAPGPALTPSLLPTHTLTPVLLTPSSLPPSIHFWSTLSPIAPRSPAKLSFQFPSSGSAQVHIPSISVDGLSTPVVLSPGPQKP
How it was run: as §1

GABPA = target: T3, GABPA (Homo sapiens, UniProt Q06546 1-454); conditions: protein: recombinant; tags: N-terminal GST; dsDNA, one strand shown
T3 sequence: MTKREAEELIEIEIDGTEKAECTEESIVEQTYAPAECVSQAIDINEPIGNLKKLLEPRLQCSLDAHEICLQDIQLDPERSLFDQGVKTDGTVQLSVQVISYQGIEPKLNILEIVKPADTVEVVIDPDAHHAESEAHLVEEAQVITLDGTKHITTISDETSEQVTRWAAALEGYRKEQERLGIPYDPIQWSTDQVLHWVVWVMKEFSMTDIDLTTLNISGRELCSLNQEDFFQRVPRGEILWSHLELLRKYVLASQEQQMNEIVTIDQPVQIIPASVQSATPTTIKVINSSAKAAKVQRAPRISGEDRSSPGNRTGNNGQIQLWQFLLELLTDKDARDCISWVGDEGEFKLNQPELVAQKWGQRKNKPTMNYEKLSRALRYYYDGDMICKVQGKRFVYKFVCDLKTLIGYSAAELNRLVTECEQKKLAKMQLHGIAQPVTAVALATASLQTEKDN
How it was run: as §1

ERG = target: T4, ERG (Homo sapiens, UniProt P11308 1-479); conditions: protein: recombinant; tags: N-terminal GST; dsDNA, one strand shown
T4 sequence: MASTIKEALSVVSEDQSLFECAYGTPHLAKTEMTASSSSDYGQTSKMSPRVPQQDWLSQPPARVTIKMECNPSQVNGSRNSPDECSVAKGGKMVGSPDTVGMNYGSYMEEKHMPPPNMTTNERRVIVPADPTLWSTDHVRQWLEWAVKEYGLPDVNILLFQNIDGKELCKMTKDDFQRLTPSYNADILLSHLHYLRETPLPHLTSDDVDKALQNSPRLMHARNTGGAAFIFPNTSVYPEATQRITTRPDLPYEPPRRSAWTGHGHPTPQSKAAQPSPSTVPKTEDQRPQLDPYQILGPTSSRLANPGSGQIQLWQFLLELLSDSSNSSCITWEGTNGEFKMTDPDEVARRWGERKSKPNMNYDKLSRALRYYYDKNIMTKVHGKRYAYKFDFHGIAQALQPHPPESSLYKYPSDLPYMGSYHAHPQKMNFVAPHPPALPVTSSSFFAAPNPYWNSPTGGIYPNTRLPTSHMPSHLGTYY
How it was run: as §1

ELF1 = ELF1 (Homo sapiens, UniProt P32519 1-619); conditions: protein: recombinant; tags: N-terminal GST; dsDNA, one strand shown
Sequence of ELF1 (P32519 whole entry): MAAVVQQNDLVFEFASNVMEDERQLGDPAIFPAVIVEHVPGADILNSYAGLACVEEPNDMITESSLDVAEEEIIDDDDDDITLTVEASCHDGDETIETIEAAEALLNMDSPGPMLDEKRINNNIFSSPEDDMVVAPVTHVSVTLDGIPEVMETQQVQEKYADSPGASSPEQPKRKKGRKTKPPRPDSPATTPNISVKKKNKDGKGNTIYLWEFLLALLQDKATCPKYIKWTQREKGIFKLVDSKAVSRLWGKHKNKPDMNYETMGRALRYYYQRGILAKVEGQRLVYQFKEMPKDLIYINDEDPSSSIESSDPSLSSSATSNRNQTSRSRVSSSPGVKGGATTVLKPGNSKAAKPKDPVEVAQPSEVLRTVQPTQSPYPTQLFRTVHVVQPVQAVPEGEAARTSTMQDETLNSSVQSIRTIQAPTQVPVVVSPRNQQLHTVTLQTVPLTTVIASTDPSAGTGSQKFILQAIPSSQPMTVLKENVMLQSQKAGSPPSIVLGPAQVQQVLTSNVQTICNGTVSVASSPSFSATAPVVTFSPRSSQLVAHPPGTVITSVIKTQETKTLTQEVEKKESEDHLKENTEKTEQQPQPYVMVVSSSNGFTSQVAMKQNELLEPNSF
How it was run: as §1

EHF = target: T5, EHF (Homo sapiens, UniProt Q9NZC4 1-300); conditions: protein: recombinant; tags: N-terminal GST; dsDNA, one strand shown
T5 sequence: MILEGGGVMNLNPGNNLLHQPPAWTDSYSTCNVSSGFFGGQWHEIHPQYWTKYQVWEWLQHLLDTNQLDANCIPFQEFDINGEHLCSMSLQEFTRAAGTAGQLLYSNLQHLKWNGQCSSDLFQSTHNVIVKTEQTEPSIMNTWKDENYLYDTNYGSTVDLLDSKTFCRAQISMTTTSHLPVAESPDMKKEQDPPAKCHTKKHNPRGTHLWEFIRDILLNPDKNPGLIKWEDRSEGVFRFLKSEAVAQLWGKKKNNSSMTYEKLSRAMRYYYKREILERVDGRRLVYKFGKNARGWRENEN
How it was run: as §1

SPI1 = SPI1 (Homo sapiens, UniProt P17947 1-270); conditions: protein: recombinant; tags: N-terminal GST; dsDNA, one strand shown
How it was run: as §1

SPIB = SPIB (Homo sapiens, UniProt Q01892 1-262); conditions: protein: recombinant; tags: N-terminal GST; dsDNA, one strand shown
Sequence of SPIB (Q01892 whole entry): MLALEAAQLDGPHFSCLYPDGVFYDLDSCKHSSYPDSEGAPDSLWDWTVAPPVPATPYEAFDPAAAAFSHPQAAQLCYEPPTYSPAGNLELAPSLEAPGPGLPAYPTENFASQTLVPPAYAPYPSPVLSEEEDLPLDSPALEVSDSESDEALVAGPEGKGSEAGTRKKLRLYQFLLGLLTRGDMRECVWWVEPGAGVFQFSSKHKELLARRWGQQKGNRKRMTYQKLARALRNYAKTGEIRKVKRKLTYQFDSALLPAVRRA
How it was run: as §1

ELK3 = target: T6, ELK3 (Homo sapiens, UniProt P41970 1-407); conditions: protein: recombinant; tags: N-terminal GST; dsDNA, one strand shown
T6 sequence: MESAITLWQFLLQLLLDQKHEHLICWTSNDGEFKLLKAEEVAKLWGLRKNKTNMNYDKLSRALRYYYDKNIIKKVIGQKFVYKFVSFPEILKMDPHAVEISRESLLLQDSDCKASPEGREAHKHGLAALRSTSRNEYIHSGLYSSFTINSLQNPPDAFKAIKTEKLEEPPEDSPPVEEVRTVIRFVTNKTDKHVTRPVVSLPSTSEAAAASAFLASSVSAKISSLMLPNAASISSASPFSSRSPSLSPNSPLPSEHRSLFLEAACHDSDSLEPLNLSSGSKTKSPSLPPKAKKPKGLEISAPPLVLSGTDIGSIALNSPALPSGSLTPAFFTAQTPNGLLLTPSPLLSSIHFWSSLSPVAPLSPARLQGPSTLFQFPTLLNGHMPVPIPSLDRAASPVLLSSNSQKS
How it was run: as §1

FEV = target: T7, FEV (Homo sapiens, UniProt Q99581 1-238); conditions: protein: recombinant; tags: N-terminal GST; dsDNA, one strand shown
T7 sequence: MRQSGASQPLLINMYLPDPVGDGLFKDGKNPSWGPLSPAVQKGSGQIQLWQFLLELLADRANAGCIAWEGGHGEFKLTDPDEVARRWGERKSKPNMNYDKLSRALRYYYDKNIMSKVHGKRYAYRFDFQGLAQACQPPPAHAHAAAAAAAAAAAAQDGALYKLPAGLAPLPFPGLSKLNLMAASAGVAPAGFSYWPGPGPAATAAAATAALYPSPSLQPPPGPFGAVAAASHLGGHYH
How it was run: as §1

ETV5 = ETV5 (Homo sapiens, UniProt P41161 1-510); conditions: protein: recombinant; tags: N-terminal GST; dsDNA, one strand shown
Sequence of ETV5 (P41161 whole entry): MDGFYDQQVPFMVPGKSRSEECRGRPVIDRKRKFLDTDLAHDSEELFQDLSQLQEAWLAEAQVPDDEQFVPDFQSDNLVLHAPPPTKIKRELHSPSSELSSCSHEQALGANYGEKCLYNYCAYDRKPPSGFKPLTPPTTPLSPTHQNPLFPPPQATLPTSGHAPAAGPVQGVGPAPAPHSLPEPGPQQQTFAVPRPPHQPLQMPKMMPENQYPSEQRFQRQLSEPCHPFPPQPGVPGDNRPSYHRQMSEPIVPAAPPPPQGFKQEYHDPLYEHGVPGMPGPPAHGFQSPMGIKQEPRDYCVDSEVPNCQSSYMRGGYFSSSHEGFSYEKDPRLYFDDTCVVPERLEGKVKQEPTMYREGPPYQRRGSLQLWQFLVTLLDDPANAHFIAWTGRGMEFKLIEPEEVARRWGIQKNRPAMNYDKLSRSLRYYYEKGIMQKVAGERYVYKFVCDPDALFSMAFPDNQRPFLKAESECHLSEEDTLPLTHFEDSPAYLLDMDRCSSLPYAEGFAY
How it was run: as §1

HSF1 = HSF1 (Homo sapiens, UniProt Q00613 1-529); conditions: protein: recombinant; tags: N-terminal GST; chain copies: 3; dsDNA, one strand shown
Sequence of HSF1 (Q00613 whole entry): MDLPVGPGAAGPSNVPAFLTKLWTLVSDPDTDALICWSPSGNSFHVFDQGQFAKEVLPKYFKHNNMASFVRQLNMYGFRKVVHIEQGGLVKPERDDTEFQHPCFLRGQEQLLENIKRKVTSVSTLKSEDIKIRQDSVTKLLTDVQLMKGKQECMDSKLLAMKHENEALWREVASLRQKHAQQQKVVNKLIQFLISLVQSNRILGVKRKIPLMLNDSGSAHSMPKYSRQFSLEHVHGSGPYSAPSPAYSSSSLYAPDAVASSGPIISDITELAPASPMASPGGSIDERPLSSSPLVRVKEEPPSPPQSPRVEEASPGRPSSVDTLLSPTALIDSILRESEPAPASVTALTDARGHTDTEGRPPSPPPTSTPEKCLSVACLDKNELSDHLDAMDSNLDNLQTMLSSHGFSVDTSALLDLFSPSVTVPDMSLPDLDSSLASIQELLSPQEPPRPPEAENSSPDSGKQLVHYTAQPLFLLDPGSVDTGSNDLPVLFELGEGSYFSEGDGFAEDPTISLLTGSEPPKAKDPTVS
How it was run: as §1

SPIC = target: T8, SPIC (Homo sapiens, UniProt Q8N5J4 1-248); conditions: protein: recombinant; tags: N-terminal GST; dsDNA, one strand shown
T8 sequence: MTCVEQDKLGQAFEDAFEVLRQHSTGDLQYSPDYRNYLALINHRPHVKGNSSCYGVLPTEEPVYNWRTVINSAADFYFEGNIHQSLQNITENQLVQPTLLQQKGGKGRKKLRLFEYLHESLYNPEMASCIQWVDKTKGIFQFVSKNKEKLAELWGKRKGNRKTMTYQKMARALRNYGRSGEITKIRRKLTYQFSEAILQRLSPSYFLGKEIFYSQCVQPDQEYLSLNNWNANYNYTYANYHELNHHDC
How it was run: as §1

ELF4 = ELF4 (Homo sapiens, UniProt Q99607 1-663); conditions: protein: recombinant; tags: N-terminal GST; dsDNA, one strand shown
Sequence of ELF4 (Q99607 whole entry): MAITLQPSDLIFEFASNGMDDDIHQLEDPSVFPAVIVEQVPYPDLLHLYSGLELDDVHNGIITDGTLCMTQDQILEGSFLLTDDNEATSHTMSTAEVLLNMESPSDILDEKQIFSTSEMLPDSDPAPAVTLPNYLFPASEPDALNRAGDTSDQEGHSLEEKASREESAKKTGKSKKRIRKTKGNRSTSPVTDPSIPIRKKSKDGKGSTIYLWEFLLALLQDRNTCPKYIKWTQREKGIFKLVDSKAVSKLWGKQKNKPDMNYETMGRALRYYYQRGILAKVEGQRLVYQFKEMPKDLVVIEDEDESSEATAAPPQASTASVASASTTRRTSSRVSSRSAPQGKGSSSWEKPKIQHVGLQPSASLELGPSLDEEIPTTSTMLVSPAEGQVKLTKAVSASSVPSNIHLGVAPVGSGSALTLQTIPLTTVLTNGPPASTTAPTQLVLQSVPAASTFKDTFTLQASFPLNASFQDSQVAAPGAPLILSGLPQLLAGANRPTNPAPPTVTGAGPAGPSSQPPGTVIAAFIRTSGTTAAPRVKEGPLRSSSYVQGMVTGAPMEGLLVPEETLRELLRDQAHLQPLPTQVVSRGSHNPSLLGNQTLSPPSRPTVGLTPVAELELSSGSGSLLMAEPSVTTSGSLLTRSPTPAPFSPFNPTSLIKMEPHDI
How it was run: as §1

ELK4 = target: T9, ELK4 (Homo sapiens, UniProt P28324-2 1-405); conditions: protein: recombinant; tags: N-terminal GST; dsDNA, one strand shown
T9 sequence: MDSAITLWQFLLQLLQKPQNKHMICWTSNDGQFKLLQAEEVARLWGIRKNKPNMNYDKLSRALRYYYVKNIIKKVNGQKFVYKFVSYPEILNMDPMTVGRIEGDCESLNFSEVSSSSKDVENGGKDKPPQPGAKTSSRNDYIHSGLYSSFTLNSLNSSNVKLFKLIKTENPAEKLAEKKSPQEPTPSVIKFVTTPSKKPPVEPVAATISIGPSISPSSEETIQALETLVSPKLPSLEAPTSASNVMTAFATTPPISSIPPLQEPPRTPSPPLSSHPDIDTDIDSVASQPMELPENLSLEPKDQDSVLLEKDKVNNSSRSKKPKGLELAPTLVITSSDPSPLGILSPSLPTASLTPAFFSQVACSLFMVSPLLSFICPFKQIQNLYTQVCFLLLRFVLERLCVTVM
How it was run: as §1

ETV2 = target: T10, ETV2 (Homo sapiens, UniProt O00321 1-342); conditions: protein: recombinant; tags: N-terminal GST; dsDNA, one strand shown
T10 sequence: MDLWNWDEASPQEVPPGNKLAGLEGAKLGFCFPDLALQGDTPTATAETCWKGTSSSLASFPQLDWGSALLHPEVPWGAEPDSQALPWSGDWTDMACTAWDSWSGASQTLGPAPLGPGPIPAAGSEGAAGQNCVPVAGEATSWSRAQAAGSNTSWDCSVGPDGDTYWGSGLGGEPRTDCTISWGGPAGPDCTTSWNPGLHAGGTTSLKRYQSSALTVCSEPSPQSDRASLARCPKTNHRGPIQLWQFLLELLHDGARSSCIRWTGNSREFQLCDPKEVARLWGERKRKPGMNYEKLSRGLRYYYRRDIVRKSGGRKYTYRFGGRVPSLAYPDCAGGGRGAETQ
How it was run: as §1

ELF3 = target: T11, ELF3 (Homo sapiens, UniProt P78545 1-371); conditions: protein: recombinant; tags: N-terminal GST; dsDNA, one strand shown
T11 sequence: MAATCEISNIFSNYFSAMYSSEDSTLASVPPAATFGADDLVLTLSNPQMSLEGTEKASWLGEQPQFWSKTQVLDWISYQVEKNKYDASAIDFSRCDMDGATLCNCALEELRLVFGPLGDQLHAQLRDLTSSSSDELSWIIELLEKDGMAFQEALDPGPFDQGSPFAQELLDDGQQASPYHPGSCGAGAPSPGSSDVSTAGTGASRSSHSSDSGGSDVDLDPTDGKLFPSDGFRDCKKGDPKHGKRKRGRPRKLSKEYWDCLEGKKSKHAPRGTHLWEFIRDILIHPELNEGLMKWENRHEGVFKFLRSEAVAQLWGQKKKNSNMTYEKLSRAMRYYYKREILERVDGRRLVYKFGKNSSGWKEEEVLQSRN
How it was run: as §1

CRX = CRX (Homo sapiens, UniProt O43186 1-299); conditions: protein: recombinant; tags: N-terminal GST; dsDNA, one strand shown
Sequence of CRX (O43186 whole entry): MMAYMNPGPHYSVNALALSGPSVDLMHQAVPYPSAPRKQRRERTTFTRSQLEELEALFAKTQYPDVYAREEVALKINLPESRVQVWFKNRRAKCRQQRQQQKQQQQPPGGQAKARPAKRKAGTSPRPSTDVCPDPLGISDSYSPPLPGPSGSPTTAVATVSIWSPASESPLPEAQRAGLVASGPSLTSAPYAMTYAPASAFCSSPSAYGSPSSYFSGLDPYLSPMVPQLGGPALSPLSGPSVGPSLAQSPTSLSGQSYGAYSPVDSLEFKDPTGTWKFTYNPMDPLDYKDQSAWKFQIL
How it was run: as §1

ETV1 = ETV1 (Homo sapiens, UniProt P50549 1-477); conditions: protein: recombinant; tags: N-terminal GST; dsDNA, one strand shown
Sequence of ETV1 (P50549 whole entry): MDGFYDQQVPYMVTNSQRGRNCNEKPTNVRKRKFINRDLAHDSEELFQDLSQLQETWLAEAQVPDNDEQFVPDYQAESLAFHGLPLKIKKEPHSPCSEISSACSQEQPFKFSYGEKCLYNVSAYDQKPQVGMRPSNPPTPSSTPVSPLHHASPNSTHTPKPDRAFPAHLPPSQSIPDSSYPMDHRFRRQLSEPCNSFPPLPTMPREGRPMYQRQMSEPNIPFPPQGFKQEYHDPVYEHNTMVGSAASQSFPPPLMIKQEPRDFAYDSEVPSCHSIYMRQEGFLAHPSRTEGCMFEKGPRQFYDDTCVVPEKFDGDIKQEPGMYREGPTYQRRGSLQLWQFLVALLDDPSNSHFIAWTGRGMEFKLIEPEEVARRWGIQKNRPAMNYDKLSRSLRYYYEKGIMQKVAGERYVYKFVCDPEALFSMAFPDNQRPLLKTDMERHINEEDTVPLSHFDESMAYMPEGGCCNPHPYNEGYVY
How it was run: as §1

Sequence: ATGTTC
- binding signal (FLI1): 1.19 fold enrichment (6-mer frequency, TF over GST control)
- binding signal (ELK1): 1.28 fold enrichment (6-mer frequency, TF over GST control)
- binding signal (GABPA): 1.18 fold enrichment (6-mer frequency, TF over GST control)
- binding signal (ERG): 1.21 fold enrichment (6-mer frequency, TF over GST control)
- binding signal (ELF1): 1.21 fold enrichment (6-mer frequency, TF over GST control)
- binding signal (EHF): 1.34 fold enrichment (6-mer frequency, TF over GST control)
- binding signal (SPI1): 1.2 fold enrichment (6-mer frequency, TF over GST control)
- binding signal (SPIB): 1.22 fold enrichment (6-mer frequency, TF over GST control)
- binding signal (ELK3): 1.14 fold enrichment (6-mer frequency, TF over GST control)
- binding signal (FEV): 1.15 fold enrichment (6-mer frequency, TF over GST control)
- binding signal (ETV5): 1.16 fold enrichment (6-mer frequency, TF over GST control)
- binding signal (HSF1): 2.33 fold enrichment (6-mer frequency, TF over GST control)
- binding signal (SPIC): 1.32 fold enrichment (6-mer frequency, TF over GST control)
- binding signal (ELF4): 1.22 fold enrichment (6-mer frequency, TF over GST control)
- binding signal (ELK4): 1.2 fold enrichment (6-mer frequency, TF over GST control)
- binding signal (ETV2): 1.14 fold enrichment (6-mer frequency, TF over GST control)
- binding signal (ELF3): 1.15 fold enrichment (6-mer frequency, TF over GST control)
- binding signal (CRX): 1.22 fold enrichment (6-mer frequency, TF over GST control)
- binding signal (ETV1): 1.3 fold enrichment (6-mer frequency, TF over GST control)
